Our source for the Potency values is PubChem BioAssay AID1508621 (National Center for Advancing Translational Sciences (NCATS), 2021).

Records with an inconclusive call do not appear. Entries that show only a call come without a potency. The source made the active and inactive calls. Calls come from the whole dose curve; as a rule, active = well fitted inhibition curve with a large enough effect; inconclusive = small, poorly fitted or top-dose-only effect; inactive = no such curve, though single readings can be large or run the other way.
Potency is the fitted concentration of half-maximal effect.

The nature of this assay: Confirmatory qHTS for Identification of Small Molecule Inhibitors of Huntingtin Promoter Activity. Note: nearly all actives have a fitted effect of over 65% in size. The following applies: HEK293 HTT promoter firefly luciferase reporter, 24 h; series mostly up to 57.5 µM. A digest of the protocol: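 Plated reporter HEK293 cells (24 h) received library compounds at up to 57.5 uM final or 50 uM PTC124, incubated 24 h at 37C; firefly luciferase luminescence was then recorded with Dual-Glo reagent.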
In the case of `COc1ccc(NC(=O)Cn2c(SCc3ccc(C)cc3)nc3cccnc32)cc1OC`, the Potency entry is “inactive”.
For the molecule `C#Cc1cccc(Nc2ncnc3cc(OC)c(OCCCCCCC(=O)NO)cc23)c1`, the Potency entry is “inactive”.
On to `CCOc1ccccc1NC(=O)C(=O)c1cc(C)n(-c2ccc(F)cc2)c1C`, for which the Potency result is “inactive”.
To `O=C(Cn1cc(SCc2ccccc2F)c2ccccc21)N1CCCC1` belongs “inactive”; to `C=Cc1ccc(Cn2c(C(=O)O)c(CNCc3ccccc3)c3ccc(C)cc32)cc1`, 21.3 µM (active); to `CCCN(c1ccccc1CC)S(=O)(=O)c1ccc2c(c1)CC(C)N2C(=O)C1CC1` (stereo unspecified), 13.5 µM (active).
Turning to `Cc1cc(NC(=O)c2cc(-c3ccc(Cl)cc3)on2)nn1Cc1ccc(Cl)cc1`, the Potency result is “inactive”.
For `Cc1c(NS(C)(=O)=O)cccc1-c1nc2ccccc2s1`, the Potency result was “inactive”.
For `O=C1C2=C(Nc3ccccc3SC2c2ccc(C(F)(F)F)cc2)c2ccccc21` (stereo unspecified), the Potency was 19 µM (active).
To `Cc1ccccc1Cn1c(=O)n(Cc2ccco2)c(=O)c2oc3ccccc3c21` belongs “inactive”; to `O=C(Nc1cccc(C(=O)N2CCN(c3ccc(Cl)cc3)CC2)c1)c1nsc2ccccc12`, “inactive”; to `CC(C)c1ccc(C2=CC(c3cccc(Cl)c3)n3c(nc4ccccc43)N2)cc1` (stereo unspecified), “inactive”.
On to `COc1ccc(S(=O)(=O)c2cc3cc(C(C)(C)C)cc(O)c3oc2=O)cc1`, for which the Potency entry was “inactive”.
To `O=C(CN1c2ccc(Br)cc2-c2ccccc2S1(=O)=O)N1CCCCC1` belongs “inactive”; to `CC1CCN(C(=O)CN2c3ccc(Br)cc3-c3ccccc3S2(=O)=O)CC1`, “inactive”.
Take `Cc1cccc(S(=O)(=O)Nc2cccc(-c3ccc(N4CCCCC4)nn3)c2)c1`: the Potency entry was “inactive”.
